Laboratory results as given in the supplement of paper PMC6555819.

Experiments:
Assay in all cases: PBM binding z-score (relative to random genomic background probes); higher = stronger binding; sequences stand for … in GC…GCGATTGACAGCGTAGAATGAAGG
[1] = system: FXR:RXRa (NR concentration 270 nM, RXRa partner concentration 90 nM)
Outline: (§1)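 Scanned fluorescence from custom Agilent 4×180K protein-binding microarrays was regression-normalized. Binding z-scores use random background probes as reference. Ligand-free nuclear receptor dimers were incubated on the arrays for 1 h and detected with antibodies against each partner (one per run).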

[2] = system: LXRa:RXRa (NR concentration 270 nM, RXRa partner concentration 90 nM)
Outline: as §1

[3] = system: LXRa homodimer (NR concentration 270 nM)
Outline: as §1

[4] = system: LXRb:RXRa (NR concentration 270 nM, RXRa partner concentration 90 nM)
Outline: as §1

[5] = system: LXRb homodimer (NR concentration 270 nM)
Outline: as §1

[6] = system: PPARa:RXRa (NR concentration 270 nM, RXRa partner concentration 90 nM)
Outline: as §1

[7] = system: PPARg:RXRa (NR concentration 180 nM, RXRa partner concentration 90 nM)
Outline: as §1

[8] = system: PPARg:RXRa 270nM:90nM, anti-RXR (NR concentration 270 nM, RXRa partner concentration 90 nM)
Outline: as §1

[9] = system: PPARg:RXRa 30nM:10nM, anti-RXR (NR concentration 30 nM, RXRa partner concentration 10 nM)
Outline: as §1

[10] = system: PPARg:RXRa 90nM:30nM, anti-RXR (NR concentration 90 nM, RXRa partner concentration 30 nM)
Outline: as §1

[11] = system: PPARg:RXRa DBDmut IVT, anti-RXR (DBD mutation: RXRa K156A/R161A, NR concentration 270 nM, RXRa partner concentration 90 nM)
Outline: as §1

[12] = system: PPARg:RXRa IVT, anti-PPARg (NR concentration 270 nM, RXRa partner concentration 90 nM)
Outline: as §1

[13] = system: PPARg DBDmut:RXRa IVT, anti-PPARg (DBD mutation: PPARg1 K132A/R137A, NR concentration 270 nM, RXRa partner concentration 90 nM)
Outline: as §1

[14] = system: PPARg DBDmut IVT, anti-PPARg (DBD mutation: PPARg1 K132A/R137A, NR concentration 270 nM)
Outline: as §1

[15] = system: PPARg homodimer (NR concentration 180 nM)
Outline: as §1

[16] = system: PXR:RXRa (NR concentration 270 nM, RXRa partner concentration 90 nM)
Outline: as §1

[17] = system: PXR homodimer (NR concentration 270 nM)
Outline: as §1

[18] = system: RARa:RXR (NR concentration 270 nM, RXRa partner concentration 90 nM)
Outline: as §1

[19] = system: RARa homodimer (NR concentration 270 nM)
Outline: as §1

[20] = system: RARb:RXRa (NR concentration 270 nM, RXRa partner concentration 90 nM)
Outline: as §1

Row | Sequence | PBM binding z-score [1] | PBM binding z-score [2] | PBM binding z-score [3] | PBM binding z-score [4] | PBM binding z-score [5] | PBM binding z-score [6] | PBM binding z-score [7] | PBM binding z-score [8] | PBM binding z-score [9] | PBM binding z-score [10] | PBM binding z-score [11] | PBM binding z-score [12] | PBM binding z-score [13] | PBM binding z-score [14] | PBM binding z-score [15] | PBM binding z-score [16] | PBM binding z-score [17] | PBM binding z-score [18] | PBM binding z-score [19] | PBM binding z-score [20]
1 | TCGAGTAGGTTACCAATGGGGCATCCAGCTTTCT | -0.0343 | 1.12 | -0.623 | 0.546 | -1.16 | 1.27 | 0.366 | 1.12 | 1.25 | 1.19 | 3.43 | 2.56 | -0.589 | -0.544 | -0.353 | -0.193 | -0.691 | 0.352 | -1.07 | 1.03
2 | AGTCAAAGTTCACTAGGTAACGGAAGATTCAGCT | 4.46 | 5.19 | 2.4 | 3.15 | 1.03 | 4.82 | 6.78 | 6.56 | 3.1 | 5.71 | 2.88 | 4.85 | 0.928 | 0.734 | 2.34 | 4.05 | 2.12 | 3.09 | 1.02 | 4.71
3 | CTCGAAAGGTCGTGCTCGGGTGAGTATACCAAAC | 5.24 | 3.9 | -0.0589 | 3.32 | -0.0126 | 4.83 | 2.25 | 3.88 | 1.18 | 2.3 | 0.705 | 1.72 | 0.595 | -0.339 | 1.58 | 3.15 | -0.25 | 4.22 | -0.17 | 3.98
4 | CAAACTAGGTCACCGAGGTCAAAGTCCGTGCGTA | 7 | 6.22 | 5.91 | 5.75 | 1.25 | 6.56 | 10.2 | 8.39 | 6.43 | 8.33 | 8.69 | 9.03 | 4.5 | 2.89 | 5.36 | 6.93 | 12.2 | 7.45 | 1.57 | 5.18
5 | AGAATGAGGGTATACGTAGATCAGGGAAGAAAGT | 0.101 | 0.0157 | -0.0552 | -0.0551 | -0.229 | 0.333 | 0.755 | 0.72 | 0.337 | 0.51 | 2.6 | 0.629 | 0.622 | 0.525 | 0.231 | 0.14 | 0.655 | 0.0305 | -0.0376 | 0.267
6 | ACAGACAGGTGAGTGAAGGTACCTCAGCTGGACG | -0.587 | -0.527 | -0.687 | -0.78 | -0.777 | -0.49 | 0.476 | -0.227 | -0.761 | -0.682 | 0.368 | 0.143 | -0.279 | -0.459 | -0.919 | -0.854 | -0.592 | -0.657 | -1.02 | 0.213
7 | ACTATTAGTTGACTTAGAGCAACCGATACGACGC | -0.404 | 0.0474 | -0.0686 | 0.0226 | 0.635 | -0.306 | 0.964 | -0.296 | 0.379 | 0.173 | -0.101 | 0.383 | 1.2 | 1.1 | 0.577 | -0.152 | 0.119 | -0.00338 | 1.16 | 0.073
8 | TCATATAGGTAAAAGGTGAAAGCCGGTGTGGTAA | 1.71 | 2.07 | 0.0111 | 1.77 | -0.0293 | 5.73 | 8.8 | 8.59 | 8.83 | 9.1 | 5.44 | 4.98 | 0.678 | 1.17 | 1.42 | 1.58 | 0.293 | 2.92 | 0.942 | 1.95
